# Shown are actives, neighbours in structure and some others; about 2.4% of the full set was active somewhere.
# Rango complex inh = qHTS Assay for Inhibitors of Rango (Ran-regulated importin-beta cargo) - Importin beta complex formation. AID 540263, 2011. 0.031% of 340,000 active. Rango CFP/YFP FRET sensor + importin beta, 45 min. Potency, µM (highest dose often 92.2 µM); also: nearly all actives have a fitted effect of over 15% in size
#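 FRET biosensor (snurportin 1 IBB flanked by EYFP and cerulean), 50 nM, with compound 5 min, then 0.125 microM importin beta in PBS, 1 mM DTT, 0.02% Tween-20, 0.1% BSA. CFP/YFP ratio read after 45 min at room temperature; pre-read flags interference.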
# ClpP mod = qHTS Assay for Activators of ClpP. ATP-dependent Clp protease proteolytic subunit (Bacillus subtilis (strain 168)), P80244. purified B. subtilis ClpP, FRET peptide cleavage, 20 min. Potency, µM (titrated, usually from 57.5 µM). 1.9% of 340,000 active; active = well fitted falling curve with a large enough effect; inconclusive = small, poorly fitted or top-dose-only effect; inactive = no such curve, though single readings can be large or run the other way; also: the source files actives as falling curves though it sought activators and does not explain the sign; nearly all actives have a fitted effect of over 65% in size
#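 FRET quenching reversal measured ClpP activation: 10 microg/mL B. subtilis ClpP at pH 8 with the FRET-FV decapeptide, read at 430 nm after 320 nm excitation. The 20-min minus 0-min signal was scaled between DMSO/no-enzyme wells and ADEP (5.8 microM final).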
# Rango dissoc inh = qHTS Assay for Inhibitors of RanGTP induced Rango (Ran-regulated importin-beta cargo) - Importin beta complex dissociation; Potency, µM (series often up to 46.1 µM); Biochemical FRET Rango-importin beta, RanGTP-induced dissociation; 0.071% of 340,000 active; AID 540253, 2011; Snurportin-1 (Homo sapiens) + GTP-binding nuclear protein Ran (Homo sapiens) + Importin …; also: nearly all actives have a fitted effect of over 45% in size
#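 Compounds preincubate 5 min with complex of recombinant Rango and importin beta in PBS with 1 mM DTT. Ran (0.6 uM) loaded with 2 mM GTP plus 0.2 uM RCC1 starts dissociation; FRET is recorded 45 min later.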
# TDP1 block = qHTS Assay for Inhibitors of Tyrosyl-DNA Phosphodiesterase (TDP1). AID 485290, 2010. Potency, µM (highest dose often 130 µM), hits mostly inhibitors. recombinant TDP1, AlphaScreen DNA substrate cleavage. 0.28% of 350,000 active; active = well fitted curve in the direction sought with a large enough effect; inconclusive = small, poorly fitted or top-dose-only effect, or another doubt; inactive = no such curve, though single readings can be large; an effect the other way counts as inactive or inconclusive; also: nearly all actives have a fitted effect of over 40% in size
#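 Tdp1 1 nM final; 15 min RT w/ cpd; substrate 15 nM, 5 min; beads 10 ug/ml, 10 min; AlphaScreen read. Neg ctrl: no enzyme.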
# TSG101-PTAP inh = qHTS Assay for Iinhibitors of HIV-1 Budding by Blocking the Interaction of PTAP/TSG101. Tumor susceptibility gene 101 protein (Homo sapiens), Q99816. Potency, µM (highest dose often 115 µM), hits mostly inhibitors. 340,000 tested, under 10 active. Fluorescence polarization, FITC-PTAP peptide / Tsg101 binding; active = well fitted inhibition curve with a large enough effect in the main read-out, with a control signal flat, not every such curve was filed as active; inconclusive = small, poorly fitted or top-dose-only effect, or effect the other way, or a change in a side signal; inactive = no such curve, though single readings can be large or run the other way
#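 Fluorescence anisotropy tracks displacement of a FITC-tagged PTAP peptide (50 nM) from the Tsg101 binding domain (10 uM), following a 20 min room-temperature incubation at pH 7.5.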
# ALOX12 inh = Primary qHTS assay for inhibitors of human arachidonate 12S-lipoxygenase (ALOX12): Round 2. purified 12hLO, xylenol orange hydroperoxide absorbance. Potency, µM (series often up to 108 µM), hits mostly inhibitors. AID 1671190, 2021. 1.1% of 580,000 active. Polyunsaturated fatty acid lipoxygenase ALOX12 (Homo sapiens), P18054; active = well fitted curve in the direction sought with a large enough effect; inconclusive = small, poorly fitted or top-dose-only effect, or another doubt; inactive = no such curve, though single readings can be large; an effect the other way counts as inactive or inconclusive
# Target sequence (P18054 whole entry, looked up): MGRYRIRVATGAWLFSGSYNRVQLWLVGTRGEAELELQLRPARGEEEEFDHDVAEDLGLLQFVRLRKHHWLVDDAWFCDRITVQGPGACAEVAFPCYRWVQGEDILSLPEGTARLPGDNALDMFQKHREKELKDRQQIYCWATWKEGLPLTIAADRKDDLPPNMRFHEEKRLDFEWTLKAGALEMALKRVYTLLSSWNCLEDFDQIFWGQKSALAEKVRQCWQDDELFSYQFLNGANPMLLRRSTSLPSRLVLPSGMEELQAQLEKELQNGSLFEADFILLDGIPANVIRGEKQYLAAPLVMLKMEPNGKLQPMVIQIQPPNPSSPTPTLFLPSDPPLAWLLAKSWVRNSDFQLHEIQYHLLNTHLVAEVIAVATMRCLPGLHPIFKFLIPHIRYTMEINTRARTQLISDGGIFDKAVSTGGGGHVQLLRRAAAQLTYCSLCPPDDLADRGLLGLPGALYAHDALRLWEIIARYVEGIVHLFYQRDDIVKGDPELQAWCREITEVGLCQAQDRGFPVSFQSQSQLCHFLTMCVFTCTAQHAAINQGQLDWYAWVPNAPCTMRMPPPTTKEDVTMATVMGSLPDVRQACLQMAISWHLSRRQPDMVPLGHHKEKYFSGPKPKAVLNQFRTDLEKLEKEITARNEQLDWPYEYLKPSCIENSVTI
#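 Purified human 12hLO (150 nM final) in 25 mM Hepes, 0.01% Triton X-100, pH 7.0 was preincubated 15 min at room temperature with compound. Then 40 uM arachidonic acid was added, 30 min. Hydroperoxide was read by Fe-XO absorbance ratio 573/405 nm.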
# A number is an active result; i = inactive; ? = inconclusive; nt = no result shown; [ ] = remark or other dose. Unless noted, calls follow the shape of the full dose curve.
SMILES,Rango complex inh,ClpP mod,Rango dissoc inh,TDP1 block,TSG101-PTAP inh,ALOX12 inh
COc1cccc2sc(NC(=O)CCn3c(=O)oc4ccccc43)nc12,nt,nt,nt,nt,nt,i
O=C(CN1C(=O)NC2(CCCCC2)C1=O)N1CCN(c2ccccc2)CC1,nt,nt,nt,nt,nt,i
O=c1c2c(nc3cc(-c4ccc(Br)cc4)[nH]n13)CCCC2,i,nt,i,i,i,i
COCCOc1cc(NC(=O)c2sccc2Oc2ccc([N+](=O)[O-])cc2F)c(Cl)cc1Cl,i,14µM,i,i,i,i
OCCN1CCN(C(c2cccs2)c2ccc3cccnc3c2O)CC1 (configuration not stated),nt,nt,nt,7.1µM,nt,nt
CSc1ccccc1C(=O)Nc1cccc([N+](=O)[O-])c1,i,i,i,i,i,i
CCOc1cc(=O)n2c(c1C(=O)Nc1ccccc1F)CCCC2,nt,nt,nt,nt,nt,i
CCOC(=O)Nc1ccc(C)cc1NC(=O)OCC,i,i,i,i,i,i
Cc1ccc(NC(=S)Nc2ccccc2)nc1,nt,nt,nt,nt,nt,22µM
S=C(NCCC(c1ccccc1)c1ccccc1)Nc1ccccc1,nt,nt,nt,nt,nt,35µM
Cc1ccc(C(=O)Nc2ccccc2)cc1S(=O)(=O)Nc1ccc(Br)cc1,nt,i,nt,i[12.3 µM],nt,?
CCCCN(CCCC)Cc1cc(=O)oc2ccc3ccccc3c12,nt,?,nt,nt,nt,35µM
COc1cc(OC)c(NC(=O)NCC(=O)N2CCc3ccccc32)cc1Cl,nt,nt,nt,nt,nt,i
COCCNC(=O)c1cc(-c2ccccc2OC)on1,i,i,i,i,i,i
O=C(Nc1cc(C(=O)Nc2ccc(S(=O)(=O)O)cc2S(=O)(=O)O)cc(C(=O)Nc2ccc(S(=O)(=O)O)cc2S(=O)(=O)O)c1)Nc1cc(C(=O)Nc2ccc(S(=O)(=O)O)cc2S(=O)(=O)O)cc(C(=O)Nc2ccc(S(=O)(=O)O)cc2S(=O)(=O)O)c1,nt,i,nt,5.01µM,nt,i
O=C(CS(=O)CC(=O)Nc1ccc(Cl)cc1)NCC1OCCc2ccccc21 (configuration not stated),i,11.2µM,i,i,i,i
COC(=O)c1ccccc1NC(=O)NCc1ccco1,i,28µM,i,i,nt,i
O=C(c1ccc(N2CCC(NCc3cc(C(F)(F)F)ccc3F)CC2)cc1)N1CCCC(CO)C1 (configuration not stated),nt,nt,nt,nt,nt,i
O=C(NCc1cccnc1)c1nn(-c2ccc(Cl)cc2)nc1CO,nt,28.2µM,nt,i,nt,i
Cc1[nH]c2c(C(=O)N3CCCCC3)cccc2c1C,nt,nt,nt,nt,nt,i
CN(C(=O)c1ccc(Cl)s1)C1CCc2nn(CC3CC3)c(=O)n2CC1 (configuration not stated),nt,nt,nt,nt,nt,i
O=C(N/N=C/c1cn(Cc2cccc(F)c2)c2ccccc12)c1cc(O)cc(O)c1,?,i,i,0.63µM,i,?
Clc1cc(Cl)c(N/N=C/C(Br)=C/c2ccccc2)c(Cl)c1,nt,nt,nt,nt,nt,6.31µM
S=c1nc(-c2ccccc2)n(-c2ccccc2)[nH]1,i,i,i,nt,i,44.7µM
COC(=O)c1ccccc1S(=O)(=O)NC(=O)c1ccccc1,i,20µM,i,i,i,?
SMILES,Rango complex inh,ClpP mod,Rango dissoc inh,TDP1 block,TSG101-PTAP inh,ALOX12 inh
COc1ccc(CNC(=O)CC[C@H]2CNC(=O)[C@@H]3[C@@H](CCN3Cc3ccccc3)N2C)cc1,nt,nt,nt,nt,nt,i
COc1ccccc1NC(=O)C(Cc1ccc(Cl)cc1)c1nn[nH]n1 (configuration not stated),i,i,i,i,i,i
Cn1c(=S)[nH]c2c(c1=O)C(C)(C)Cc1ccccc1-2,i,nt,i,i,i,14µM
Cc1ccc(CN2CCOc3cc([S+](N)(=O)[O-])ccc3C2)c(F)c1,nt,nt,nt,nt,nt,i
COc1ccc(Cl)cc1-n1c(C)cc(C=O)c1C,i,31.6µM,i,i,i,i
Cc1ccccc1CN1C(=O)C(C)Sc2ccc(-c3ccco3)cc21 (configuration not stated),nt,i,nt,nt,nt,15.8µM
O=c1[nH]c2ccc(S(=O)(=O)N3CCN(Cc4ccccc4)CC3)cc2[nH]c1=O,i,28µM,i,i,i,i
COc1ccc(OC(=O)C2OC3OC(C)(C)OC3C3OC(C)(C)OC23)cc1 (configuration not stated),nt,nt,nt,nt,nt,i
O=c1c2ccccc2[nH]c(=S)n1Cc1ccccc1,i,nt,i,nt,i,i
O=C(Nc1ccccc1)c1sccc1Oc1ccc([N+](=O)[O-])cc1F,?,nt,i,i,i,?
CC(C)c1ccc(OCc2nc3c(n2Cc2ccccc2)C(=O)N(CC2CC2)CCN3)cc1,nt,nt,nt,nt,nt,i
CCN(CC)C(=O)CCc1c(C)nn(-c2ccccc2C)c1Oc1ccccc1,nt,nt,nt,nt,nt,i
O=C(Nc1cccc(O)c1)C1CCCN1C(=O)OCc1ccccc1 (configuration not stated),i,28µM,i,i,i,i
C/C(=N\NC(=S)NC(C)C)c1ccccc1,i,i,i,nt,i,?
NC(=O)COc1ccccc1,i,i,i,nt,i,i
CCCNC(=O)c1c2c(nc3ccccc13)C(=O)N(C1CCCCC1)C2,nt,?,nt,i,nt,i
O=C(CCc1ccccc1)N(Cc1ccco1)C1CC1,nt,nt,nt,nt,nt,i
CCCN1CCN(CCCNC(=O)Cn2c(-c3cccs3)cc3ccccc32)CC1,nt,35.5µM,nt,i,nt,i
CCn1nc(NC(=O)C(C)C)c2cc3ccc(C)cc3nc21,?,nt,i,nt,i,i
COc1ccc(S[C@]2(C(=O)NCC(F)(F)F)CC(=O)N[C@@H]2c2ccc(OC)cc2)cc1,nt,nt,nt,nt,nt,31.6µM
C/C(=N\O)C1=CC(C)(C)CCC1,nt,nt,nt,nt,nt,i
Cc1nc(NCCC(C)C)sc1C(=O)NCc1ccncc1,nt,nt,nt,nt,nt,i
O=C(CC1C(=O)NCCN1Cc1ccc(F)c(F)c1)NC1CCC1 (configuration not stated),nt,nt,nt,nt,nt,i
O=C(Nc1cccc2ncccc12)c1ccc2ccccc2c1,nt,nt,nt,nt,nt,11µM
COc1cccc(-c2cc(C(F)(F)F)nc(-n3cc(Cl)cn3)n2)c1,i,32µM,i,i,i,?
O=C(NCCCn1nccc1C1CC1)c1ccccc1C1CCNC1 (configuration not stated),nt,nt,nt,nt,nt,i
CC(=O)c1ccccc1NC(=O)COC(=O)CCC1CCCC1,i,i,i,79µM,i,i
CN(CC1CCOCC1)C(=O)C1CCC1,nt,nt,nt,nt,nt,i
CCOC(=O)c1cc(=O)n2c(nc3ccccc32)[nH]1,i,i,i,i,nt,i
COC(=O)c1cnn(-c2ccc(C(=O)Nc3ccc(C(C)=O)cc3)cc2)c1N,nt,i,nt,35µM,nt,i

# Screening data as filed in PubChem BioAssay.
